Reference: PubChem BioAssay
The source made the active and inactive calls.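 Rule for the calls, unless noted: active = NADPH fluorescence slope more negative than the mean of all samples by about 3 SD, 99.7% confidence; inactive = the rest.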

Legend:
[1] = inhibitors of TNFa-induced NFkB p65 translocation, primary screen, imaging, HUVEC, MLSMR starter and 10KST1 sets (AID 438;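 active = inhibition above 20% together with a positive visual image hit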;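 note: compound added about 3h40 before a 20 min TNFalpha stimulation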;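 for inhibition: signal is the nuclear over cytoplasmic p65 intensity ratio per well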); details: HUVEC TNFa-induced p65 nuclear translocation; cell count: measured here: nuclei count (cytotoxicity indicator), at 2.08 µM; inhibition: at 2 µM, stronger effect = higher value, 0% TNFa-plus-vehicle, 100% no-TNFa wells
[2] = inhibitors of mutant huntingtin aggregation, primary screen, imaging, exon1htt(103Q)mCFP cells, high-content imaging (AID 483;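 active = visual image review flags a hit and inhibition of aggregation exceeds 20%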;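 note: compound exposure lasted 3 days before fixation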;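 for nuclei count: percent of the per-plate median nuclei count of sample wells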); details: exon1htt(103Q)mCFP cell line, aggregate imaging, at 2 µM; inhibition of aggregation: stronger effect = higher value; nuclei count: measured here: cell count, toxicity
[3] = inhibitors of E-selectin induction by TNFa, primary screen, imaging, HUVEC, immunofluorescence, MLSMR starter and 10KST1 sets (AID 487;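 active = visually confirmed hit in the image check and inhibition above 20%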;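 for inhibition: signal is fraction of cell area covered by stained E-selectin grains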;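 for nuclei count: 100% = median nuclei count of all wells on the same plate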); details: HUVEC TNFalpha-induced E-selectin immunofluorescence imaging, at 2 µM; inhibition: stronger effect = higher value; nuclei count: measured here: cell number, toxicity
[4] = molecular target: Voltage-gated potassium channel subunit beta-2 (Rattus norvegicus) (UniProt P62483); assay: KvBeta enzyme negative modulators, primary screen, biochemical, NADPH fluorescence (AID 622;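 active = fluorescence slope higher than the sample average by over 3 SD, cut at about -0.22 in these data, passing the limit was not always enough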;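 note: slope of raw intensity against log time taken from 70 to 1610 s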); details: recombinant KvBeta, 4-cyanobenzaldehyde reduction, at 10 µM, stronger effect = higher value
[5] = molecular target: Voltage-gated potassium channel subunit beta-2 (Rattus norvegicus) (UniProt P62483); assay: KvBeta positive modulators, primary screen, biochemical, NADPH fluorescence (AID 623); details: Recombinant KvBeta, NADPH fluorescence decrease slope, 10 min; at 10 µM; stronger effect = lower value;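 note: fluorescence intensity change per second fitted from 20 to 320 s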
[6] = molecular target: Alpha-2C adrenergic receptor (Homo sapiens) (UniProt P18825); assay: modulators of alpha2C/GIRK thallium flux, primary screen, cell-based, HEK293 alpha2C/GIRK1/2 (AID 624;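 active = fluorescence slope after compound addition differing from the mean of all screened samples at 99.7% confidence, in either direction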;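 note: slope of fluorescence ratio to pre-addition baseline per second over 15 to 24 s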); details: thallium flux BTC fluorescence, at 10 µM, actives lie on both sides
[7] = inhibitors of Sendai virus-induced IRF3 signaling, primary screen, TLR/RLR signaling modifier project, cell-based, Sendai virus stimulus, luciferase, 10K MLSCN set (AID 602276;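 active = inhibition at or above 50% at 10 µM; inactive = inhibition below 50%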;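 note: firefly luciferase from ISG56 promoter only with Renilla not read in this screen; 0% = Sendai virus plus DMSO and 100% = medium plus DMSO without virus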); details: HEK293 RL24 IRF3 luciferase reporter, at 10 µM, stronger effect = higher value
[8] = inhibitors of poly I:C-induced TLR3 signaling, primary screen, cell-based, poly I:C stimulus, luciferase, 10K MLSCN set (AID 602277;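 active = inhibition of the reporter signal at or above 50%; inactive = inhibition below 50%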); details: HEK293-TLR3 RL24 IRF3 luciferase reporter, at 10 µM, stronger effect = higher value

Chain of Voltage-gated potassium channel subunit beta-2 (Rattus norvegicus) (P62483 whole entry, looked up): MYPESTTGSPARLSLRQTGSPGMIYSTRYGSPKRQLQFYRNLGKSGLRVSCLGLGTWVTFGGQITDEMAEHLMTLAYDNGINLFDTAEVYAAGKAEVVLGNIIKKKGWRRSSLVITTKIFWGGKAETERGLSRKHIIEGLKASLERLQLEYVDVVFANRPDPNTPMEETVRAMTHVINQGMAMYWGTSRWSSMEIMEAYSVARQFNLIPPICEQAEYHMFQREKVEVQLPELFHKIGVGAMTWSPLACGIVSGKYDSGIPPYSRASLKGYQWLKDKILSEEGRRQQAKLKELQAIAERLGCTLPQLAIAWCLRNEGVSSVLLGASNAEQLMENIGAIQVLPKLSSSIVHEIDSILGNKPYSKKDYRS
Chain of Alpha-2C adrenergic receptor (Homo sapiens) (P18825 whole entry, looked up): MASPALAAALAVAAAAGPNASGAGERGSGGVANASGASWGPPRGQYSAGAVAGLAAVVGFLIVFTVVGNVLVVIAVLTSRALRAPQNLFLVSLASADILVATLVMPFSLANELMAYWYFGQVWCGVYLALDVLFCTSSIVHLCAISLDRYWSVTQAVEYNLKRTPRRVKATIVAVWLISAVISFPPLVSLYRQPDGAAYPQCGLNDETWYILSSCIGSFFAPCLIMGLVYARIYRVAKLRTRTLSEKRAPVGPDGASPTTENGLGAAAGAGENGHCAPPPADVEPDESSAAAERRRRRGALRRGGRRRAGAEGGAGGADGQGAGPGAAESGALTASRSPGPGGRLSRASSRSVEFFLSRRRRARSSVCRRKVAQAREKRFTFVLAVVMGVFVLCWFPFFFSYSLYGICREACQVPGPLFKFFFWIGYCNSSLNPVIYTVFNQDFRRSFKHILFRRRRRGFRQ

| SMILES | cell count [1] | inhibition [1] | inhibition of aggregation [2] | nuclei count [2] | inhibition [3] | nuclei count [3] | fluorescence slope [4] | NADPH fluorescence slope [5] | slope [6] | inhibition [7] | inhibition [8] |
| --- | --- | --- | --- | --- | --- | --- | --- | --- | --- | --- | --- |
| COc1ccc(OC)c(C(C)NC=O)c1 (centres undefined) | 438 | 3% (inactive) | 14.2% (inactive) | 108% | -56.8% (inactive) | 108% | -0.449 (inactive) | 1.3e-05 (inactive) | 0.00556 (inactive) | 0.449% (inactive) | 23.1% (inactive) |
| COc1ccc(-n2nnnc2SCC(=O)N2CCOCC2)cc1 | 788 | 2.8% (inactive) | 9.1% (inactive) | 85.7% | -9.3% (inactive) | 114% | -0.525 (inactive) | -4.9e-05 (inactive) | 0.00627 (inactive) | 2.03% (inactive) | -10.7% (inactive) |
| Cc1ccc(N(CC(=O)NCC2CCCO2)S(C)(=O)=O)cc1Cl (centres undefined) | 478 | -4.5% (inactive) | 0.2% (inactive) | 114% | -59.9% (inactive) | 121% | -0.292 (inactive) | -1.4e-05 (inactive) | 0.00598 (inactive) | 23.8% (inactive) | 12.4% (inactive) |
| N#CC1=C(N)Oc2c(ccc3cccnc23)C1c1cccnc1 (centres undefined) | 749 | 7.3% (inactive) | 4.4% (inactive) | 89% | -67.8% (inactive) | 130% | -0.469 (inactive) | -2e-05 (inactive) | 0.0058 (inactive) | 47.8% (inactive) | 45.8% (inactive) |
| O=C(OCC(=O)c1ccc[nH]1)c1ccc(S(=O)(=O)N2CCCCC2)cc1 | 314 | 22.9% (inactive) | 1.5% (inactive) | 96.8% | -31.1% (inactive) | 98% | -0.444 (inactive) | -4.5e-05 (inactive) | 0.00419 (inactive) | 2.97% (inactive) | 29.4% (inactive) |
| COC(=O)c1ccc(NC(=O)Cn2nnc3ccccc32)cc1 | 445 | -10.2% (inactive) | 8.3% (inactive) | 134% | -8.2% (inactive) | 134% | -0.377 (inactive) | -5.8e-05 (inactive) | 0.0057 (inactive) | -21.8% (inactive) | -69.7% (inactive) |
| CCOCCCNC(=O)Cn1ncc2c(=O)oc3ccccc3c21 | 651 | -13.4% (inactive) | -20.1% (inactive) | 98.5% | -32.1% (inactive) | 104% | -0.586 (inactive) | -1.8e-05 (inactive) | 0.00598 (inactive) | 5.54% (inactive) | 30.9% (inactive) |
| COC(C)(C)c1cc(C(C)(C)C)nc(N)n1 | 433 | 12% (inactive) | 9.5% (inactive) | 103% | -28.8% (inactive) | 129% | -0.385 (inactive) | -7.8e-05 (inactive) | 0.00615 (inactive) | 6.59% (inactive) | 24.6% (inactive) |
| O=C(CSc1nc(O)c(Cc2ccccc2)c(=O)[nH]1)Nc1ccccc1 | 366 | 5.3% (inactive) | 0.2% (inactive) | 95.2% | 5.2% (inactive) | 115% | -0.44 (inactive) | -3e-05 (inactive) | 0.00311 (inactive) | 3.29% (inactive) | 24.3% (inactive) |
| O=C(c1ccc2nc(N3CCOCC3)sc2c1)N1CCCC1 | 708 | -11.2% (inactive) | 6% (inactive) | 62.7% | -70.6% (inactive) | 116% | -0.564 (inactive) | -2.7e-05 (inactive) | 0.00689 (inactive) | 3.55% (inactive) | 3.65% (inactive) |
| CC1(C)CC(=O)C(CC2=C(O)CC(C)(C)CC2=O)=C(O)C1 | 628 | -6.7% (inactive) | 15.8% (inactive) | 90.9% | -24.2% (inactive) | 112% | -0.386 (inactive) | -1.3e-05 (inactive) | 0.00397 (inactive) | 7.41% (inactive) | 23.2% (inactive) |
| CCOC(=O)C1=C(C)NC2=C(C(=O)CC(C)(C)C2)C1c1ccc(N(C)C)cc1 (centres undefined) | 368 | -7.9% (inactive) | 26.1% (inactive) | 104% | -27.4% (inactive) | 116% | -0.491 (inactive) | -8.1e-05 (inactive) | 0.00676 (inactive) | -2.32% (inactive) | 2.28% (inactive) |
| CCOC(=O)c1c(-c2ccc(C)o2)csc1NC(=O)COC(=O)c1cccs1 | 478 | -7.8% (inactive) | 10% (inactive) | 66.4% | -41.5% (inactive) | 113% | -0.403 (inactive) | -5.7e-05 (inactive) | 0.00798 (inactive) | 7.28% (inactive) | 15.5% (inactive) |
| Cc1ccc(-n2ncc3c(=O)[nH]c(SCC(=O)N4CCN(c5ccccc5)CC4)nc32)cc1 | 229 | -8.5% (inactive) | 12.5% (inactive) | 93.6% | -22.6% (inactive) | 118% | -0.358 (inactive) | -1.3e-05 (inactive) | 0.00346 (inactive) | 9.1% (inactive) | 23.7% (inactive) |
